Rows were chosen to be rich in hits. Some 27% of all compounds tested hit in one or more screens of this group.
CYP2C9 act = CYP2C9 (human) activation | P11712 | recombinant CYP2C9, luciferin-H conversion, luminescence; active compounds read high; factor 1 = untreated enzyme, 0 = blocked | activation factor at 5 µM | AID 1024 | 96,000 tested, 1.4% active;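 active means activation factor of 2 or more for CYP2C9 at a 5 µM dose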;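 further: 0 = sulfaphenazole-blocked wells and 1 = vehicle-only wells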
sEH act = activators of human soluble epoxide hydrolase; P34913; purified human sEH enzymatic activity, activator screen; activation, % at 2 µM; 91,000 tested, 0.04% active; AID 717; in the data active means activation above about 37%
sEH inhibitor = soluble epoxide hydrolase (human) inhibition. P34913. recombinant human sEH enzymatic activity assay. inhibition, % at 2 µM. 91,000 tested, 0.34% active. AID 707; in the data active means inhibition above about 80%
CYP2C9 inh = blocks human cytochrome P450 2C9; P11712; CYP2C9 Supersomes, luciferin-H conversion, luminescence; inhibition, % at 5 µM; 96,000 tested, 20% active; AID 777;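 active means blocking of liver enzyme CYP2C9 beyond about 50% at 5 µM, limit read from the data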
CYP2C19 activ = activators of human cytochrome P450 2C19; P33261; recombinant CYP2C19, luciferin-H EGE luminescence; active compounds read high; 0 = fully inhibited enzyme, 1 = untreated enzyme; activation factor at 5 µM; 96,000 tested, under 10 active; AID 1025;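 active means activation factor of at least 2 at 5 µM in the primary screen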;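 further: 0 = wells with 2.5 mM tranylcypromine and 1 = vehicle-only wells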
Target sequence (P33261 whole entry, looked up): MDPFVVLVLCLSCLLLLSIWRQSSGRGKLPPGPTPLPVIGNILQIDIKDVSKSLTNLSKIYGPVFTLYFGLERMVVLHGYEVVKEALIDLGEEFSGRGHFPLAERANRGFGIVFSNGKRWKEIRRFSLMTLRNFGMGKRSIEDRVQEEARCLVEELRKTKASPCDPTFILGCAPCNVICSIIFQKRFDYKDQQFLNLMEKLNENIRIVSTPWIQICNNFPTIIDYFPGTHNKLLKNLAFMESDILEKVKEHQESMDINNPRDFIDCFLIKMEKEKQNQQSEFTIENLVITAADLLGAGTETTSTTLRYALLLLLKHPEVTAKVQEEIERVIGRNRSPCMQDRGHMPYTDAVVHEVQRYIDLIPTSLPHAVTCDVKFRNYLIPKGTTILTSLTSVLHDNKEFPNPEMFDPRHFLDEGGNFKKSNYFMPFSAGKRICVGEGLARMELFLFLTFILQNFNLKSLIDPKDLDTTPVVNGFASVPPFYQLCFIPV
CYP2C19 inh = inhibitors of human CYP2C19 | P33261 | CYP2C19 Supersomes, luciferin-H EGE luminescence, 30 min | inhibition, % at 5 µM | 96,000 tested, 21% active;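 active means CYP2C19 inhibition above a set limit at 5 µM in the primary screen, cut at about 50% in these data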;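 further: plate controls were negative control wells for no effect and 2.5 mM tranylcypromine positive control for full effect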
The depositor's hits bear a star; . = no result shown.

SMILES | CYP2C9 act | sEH act | sEH inhibitor | CYP2C9 inh | CYP2C19 activ | CYP2C19 inh
O=C(CSc1nc2ccccc2[nH]1)Nc1ccccc1N1CCOCC1 | 0.2 | -5 | 3 | 79* | 0 | 98*
CCOC(=O)c1ccc(S(=O)(=O)NC2CCCCCCC2)n1C | 0.1 | -11 | 16 | 85* | 0.5 | 53*
Cc1sc2ncnc(SCC(=O)NNC(=O)COc3cccc4ccccc34)c2c1C | 1.4 | -5 | 6 | -38 | 1.1 | -9
Cc1ccc(S(=O)(=O)N(CCC(=O)O)Cc2ccc(Cl)cc2)cc1 | 0.5 | 12 | -12 | 54* | 0.6 | 37
Cn1cnnc1SC(C(=O)Nc1cccc(C(F)(F)F)c1)c1ccccc1 (stereo not drawn) | 0.3 | -6 | 6 | 73* | 0.3 | 71*
CCC(C)(C)n1nnnc1C(c1ccc2ncccc2c1)N1CCCCCC1 (stereo not drawn) | . | -41 | 41 | . | . | .
CC(=O)c1ccc2c(c1)C1C=CCC1C(c1ccncc1)N2 (stereo not drawn) | 0.1 | -12 | 9 | 90* | 0.1 | 92*
CCN(CC)CCNC(=O)c1ccccn1 | 1 | . | . | 4 | 0.9 | 6
c1ccc(-c2nnc(-c3c[nH]c4ccccc34)nc2-c2ccccc2)cc1 | 0 | 7 | -5 | 99* | 0.9 | 10
CCOC(=O)C1=C(C)NC(=O)NC1c1ccc(OCCO)c(OC)c1 (stereo not drawn) | 1 | -8 | 7 | -2 | 1.1 | -7
CN1CCN(C(c2cccc(C(F)(F)F)c2)c2nnnn2Cc2ccccc2)CC1 (stereo not drawn) | 0.6 | . | . | 43 | 0.5 | 52*
C=CCNc1cnn(CC(C)=O)c(=O)c1Br | 1 | 6 | -4 | -5 | 0.9 | 7
COc1cc(C(=O)Nc2ccc3c(c2)OCCO3)ccc1OC(F)F | 1.8 | . | . | -81 | 0.1 | 88*
O=C(CN1CCCCC1)N1CCCc2ccccc21 | 1 | 1 | 0 | 3 | 0.9 | 8
Cn1cc(C(CC(=O)O)C(=O)O)c2ccccc21 (stereo not drawn) | 0.9 | 9 | -10 | 9 | 0.9 | 11
COC(=O)CSc1ncnc2c1sc1nc(N3CCOCC3)c3c(c12)CCCC3 | 0.7 | 2 | 2 | 31 | 0.9 | 13
Cc1cc(=O)[nH]c(SCCOc2ccc3c(c2)CCC3)n1 | 1.1 | 2 | 3 | -12 | 1 | 4
Cc1nc(SCc2ccccc2)c(C(F)(F)F)c(=O)[nH]1 | 0.6 | . | . | 44 | 0.5 | 48
COC1(OC)N=C(N)C2(C#N)C(c3cccc(Oc4ccccc4)c3)C12C#N (stereo not drawn) | 0.4 | 5 | -5 | 56* | 0.4 | 59*
CCOC(=O)C1=C(C)NC(C)=C(C(=O)OCC)C1c1ccc(OC)cc1 | 0.1 | 8 | -10 | 88* | 0.3 | 70*
Cc1cccc(S(=O)(=O)Nc2ccc(C)c3c2OC(C)(C)C3)c1 | 2.1* | 21 | -20 | -111 | 0 | 97*
CC(C)c1ccc(CC(C)C2C3=C(CCCC3=O)OC3=C2C(=O)CCC3)cc1 (stereo not drawn) | 0 | -7 | 9 | 97* | 0 | 99*
CCC(C)(C)NC(=O)C(c1ccc(OC)cc1)N(Cc1cccs1)C(=O)CCC(=O)Nc1cc(C)on1 (stereo not drawn) | . | 0 | 3 | . | . | .
CCOC(=O)c1cnn(-c2cc(Oc3ccccc3C)ncn2)c1N | 0.9 | -6 | 7 | 14 | 0.9 | 12
O=C(COc1nncc2ccccc12)NCCC1=CCCCC1 | 1 | -7 | 9 | -4 | 0.6 | 36
SMILES | CYP2C9 act | sEH act | sEH inhibitor | CYP2C9 inh | CYP2C19 activ | CYP2C19 inh
CSc1nnc(-c2sccc2OCc2ccc(C)cc2)n1C | 0.9 | 7 | -6 | 13 | 0.8 | 17
CCN1CCN(C(=O)CN(C)S(=O)(=O)c2ccc(OC)c(C)c2)CC1 | 1.6 | 12 | -13 | -62 | 1 | -2
CCNC(=O)n1nccc1C(C)Oc1ccc(Cl)cc1 (stereo not drawn) | 0.3 | 3 | -4 | 71* | 0.1 | 88*
Fc1ccccc1Cn1nnc(-c2ccc3c(c2)OCO3)n1 | 0.4 | 0 | -3 | 58* | 0.2 | 76*
CC1(C)CC(=O)C2=C(C1)N(Cc1ccco1)C(=O)C2(O)C(F)(F)F (stereo not drawn) | 0.9 | 2 | 1 | 9 | 0.9 | 11
CCC(C)NS(=O)(=O)c1ccc(S(=O)(=O)N(CC(=O)Nc2ccccc2)Cc2ccco2)cc1 (stereo not drawn) | 0.6 | -2 | 0 | 42 | 0.7 | 29
Cc1ccc(N2CCN(CC(=O)Nc3c(C(=O)C4CC4)oc4ccccc34)CC2)cc1 | 1 | -1 | 5 | 0 | 1.1 | -12
CCCC(=O)Nc1nc(-c2ccc3c(c2)OCCO3)cs1 | 0.1 | 8 | -8 | 86* | 0.9 | 13
CCc1cc2c(=O)c(-c3cnn(-c4ccccc4)c3)coc2c(CN2CCOCC2)c1O | 0.3 | -2 | 1 | 74* | 0.8 | 22
CSCCC(NC(=O)C1CC1)c1nc2ccccc2[nH]1 (stereo not drawn) | 0.9 | 7 | -9 | 6 | 0.9 | 13
CCOC(=O)N1CCN(C(=O)CSc2nnc(-c3ccc(Cl)s3)o2)CC1 | 0.8 | -5 | 6 | 17 | 1 | 1
O=C(OCC#CCSc1nnc(-c2cccc3ccccc23)o1)c1ccco1 | 2.1* | -21 | 20 | -107 | 1 | 2
Cc1cc(C(=O)N(C)C)sc1-c1ccccc1 | . | 5 | -4 | . | . | .
O=S1(=O)C=C(Oc2ccc(F)cc2)c2ccccc21 | 0.7 | -4 | 4 | 29 | 0.2 | 81*
COc1ccc(Cl)cc1NC(=O)CC(C)=O | 3.6* | 8 | -8 | -261 | 0.9 | 8
Cn1c(=O)oc2cc(S(=O)(=O)NCCC(=O)NCCc3ccccc3)ccc21 | 1.1 | . | . | -12 | 0.3 | 72*
CCCCN1C(=O)/C(=C2\SC(N3CCCCC3)=NC2=O)c2ccccc21 | 0.1 | 2 | -2 | 90* | 0.5 | 53*
COc1cc2[nH]c(=O)n(CCCCCC(=O)NCCCN3CCC(C)CC3)c(=O)c2cc1OC | . | 5 | -6 | . | . | .
CCOC(=O)N1CCC(NC(=O)Cn2c3ccccc3c3cn[nH]c(=O)c32)CC1 | 1 | . | . | 1 | 0.9 | 6
CCOC(=O)Cn1c(=O)oc2cc(S(=O)(=O)NCCc3ccc(C)cc3)ccc21 | 0.3 | -6 | 5 | 70* | 0.5 | 50*
CN1CCN(C(=O)CSc2nc(-c3cccs3)cc(-c3cccs3)c2C#N)CC1 | 0.2 | . | . | 78* | 0.1 | 86*
COc1ccccc1C(CC(=O)Nc1nccs1)c1ccco1 (stereo not drawn) | 0.5 | -12 | 15 | 55* | 0.4 | 64*
CC1(C)OC(=O)C(=NNc2ccc(Cl)cc2)C(=O)O1 | 0.8 | 2 | -2 | 18 | 0.9 | 7

Bioassay records deposited in PubChem by several laboratories.
